This is part of a sample that, as a whole, favours compounds with a hit. Of some 83,000 tested, about 20% had one in any assay.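 Activity criterion: percent growth below 10, measured after cells in 96-well plates were exposed to a single compound concentration for 48 hours.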 Unmarked numbers belong to inactive results. Activity calls are given as the source filed them.
Columns and labels:
Assay in all cases: NCI-60 one-dose screen, 48 h (100 = growth as untreated, 0 = no growth, -100 = all killed)
Conditions in all cases: 10 µM unless noted
NCI-H226 lung = system: NCI-H226 lung
NCI-H322M lung = system: NCI-H322M lung
HOP-62 NSCLC = system: HOP-62 NSCLC
NCI-H460 lung = system: NCI-H460 lung
HOP-92 NSCLC = system: HOP-92 NSCLC
NCI-H522 lung = system: NCI-H522 lung
A549/ATCC NSCLC = system: A549/ATCC NSCLC
786-0 renal = system: 786-0 renal
COLO 205 colon = system: COLO 205 colon

Structure (SMILES)	growth (NCI-H226 lung)	growth (NCI-H322M lung)	growth (HOP-62 NSCLC)	growth (NCI-H460 lung)	growth (HOP-92 NSCLC)	growth (NCI-H522 lung)	growth (A549/ATCC NSCLC)	growth (786-0 renal)	growth (COLO 205 colon)
COc1cccc(Cn2c(-c3nonc3NC(C)=O)nc3ccccc32)c1	60.9%	33.7%	38.9%	20.7%	29.6%	-20.6% (active)	41.4%	45.8%	23.8%
Clc1ncnc2scc(C3COc4ccccc4O3)c12 (configuration not stated)	75.3%	98.6%	105%	106%	78.9%	53.6%	95.5%	104%	100%
COc1ccc(/C=C/C(=O)c2ccc(NC(=O)CSc3nnc(-c4ccc(OC)cc4)n3-c3ccccc3)cc2)cc1	99.2%	103%	101%	107%	106%		80.2%	102%	107%
CC(CN1CCN(CCOCCO)CC1)CN1c2ccccc2Sc2ccc(Cl)cc21 (configuration not stated)	83.5%	88.2%	107%	50.2%	-3.33% (active)	33.3%		65.5%	-79.9% (active)
Nc1cc2nc3ccccc3oc-2cc1=O	67.4%	108%	25.4%	-28.7% (active)	112%	-16.5% (active)	-42.4% (active)	81.9%	-74.9% (active)
CC(=O)O[C@H]1[C@H](CC#CC#CC[C@@H]2C[C@]3(C)[C@H]4CC=C5[C@H]6[C@@H](C)[C@H](C)CC[C@]6(C(=O)NCCN(CCN)CCN)CC[C@@]5(C)[C@]4(C)CC[C@H]3C(C)(C)[C@H]2OC(C)=O)C[C@]2(C)[C@H]3CC=C4[C@H]5[C@@H](C)[C@H](C)CC[C@]5(C(=O)NCCN(CCN)CCN)CC[C@@]4(C)[C@]3(C)CC[C@H]2C1(C)C	69.5%	63.3%	87.1%	80.5%	48.6%	15.2%	43%	82.8%	78%
O=C1C=CC(=O)N1c1cccc(N2C(=O)C=CC2=O)c1	111%	116%	114%	119%	94.9%	-73.1% (active)	101%	108%	-48.1% (active)
O=c1cc(N2CCOCC2)oc2c(-c3ccc4c(c3)OCCO4)csc12	11.6%	19.8%	15.5%	22%	11.9%	28.8%		9.88% (active)	5.88% (active)
CCc1ccc(Nc2ncnc3c2cnn3-c2cccc(Br)c2)cc1	85.7%	105%	84%	102%	91.8%			106%	104%
OC(c1cc2c(Cl)cc(Cl)cc2c2cc(C(F)(F)F)ccc12)C1CCCCN1 (configuration not stated)	-66% (active)	-69.7% (active)	-90% (active)	-73.6% (active)	-88.8% (active)		-80.9% (active)	-67.6% (active)	-88.3% (active)
O=C(Nc1ccccc1Cl)Oc1ccc2ccccc2c1	88.2%	109%	92.9%	102%	101%	79.6%	94.9%	90.9%	118%
COc1ccc2[nH]c(C(=O)OCc3ccc4c(Br)cc(Br)c(O)c4n3)cc2c1	-64.7% (active)	43.1%	7.47% (active)	-75.1% (active)	-59.8% (active)	-68% (active)	-10.2% (active)	-81.8% (active)	-80.2% (active)
COc1ccc(C2C=C(c3ccc(Cl)cc3)N=C3SC=CN32)cc1 (configuration not stated)	112%	133%	108%	103%	86.4%		104%	97.8%	109%
CCOC(C)(c1ccc(Cl)cc1)C1CCNCC1 (configuration not stated)	116%	105%	93.3%	70.3%	85.2%	107%	67.9%	91.9%	118%
Cc1cc(C)c(C#N)c(SCC(=O)c2sc3c(C#N)c(C)cc(C)[n+]3c2[O-])n1	46.3%	29%	17%	6.25% (active)	51.8%		19.9%	30.6%	5.03% (active)
